Bioassay records: PubChem BioAssay, National Center for Advancing Translational Sciences (NCATS)
HPGD inh = qHTS Assay for Inhibitors of HPGD (15-Hydroxyprostaglandin Dehydrogenase); 15-hydroxyprostaglandin dehydrogenase [NAD(+)] (Homo sapiens), P15428; purified HPGD, NADH fluorescence kinetic, PGE2 substrate; Potency, µM, for inactives: at the highest dose activity change, negative = inhibition, actives largely listed as inhibitors; 150,000 tested, 4.3% active; AID 894, 2007; active = well fitted inhibition curve with a large enough effect, not every such curve was filed as active; inconclusive = small, poorly fitted or top-dose-only effect, or another doubt; inactive = no such curve, though single readings can be large or run the other way
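20 nM HPGD preincubated 15 min at room temperature with compound in 50 mM Tris-HCl pH 8, 0.01% Tween 20. Started with 1 mM NAD+ and 30 uM prostaglandin E2; NADH fluorescence (360/450 nm) read 5 times over 30-s intervals, last minus first.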
Tau fibril ThT = qHTS for Inhibitors of Tau Fibril Formation, Thioflavin T Binding | AID 1460, 2008 | Potency, µM (highest dose often 57.4 µM), for inactives: at the highest dose activity, negative = inhibition, most hits filed as inhibitors | Microtubule-associated protein tau (Homo sapiens), P10636 | recombinant tau K18 P301L, heparin-induced fibrillization, ThT fluorescence | 270,000 tested, 2.1% active; note: nearly all actives have a fitted effect of over 55% in size
Target sequence (P10636 561-689 P618L limits assumed): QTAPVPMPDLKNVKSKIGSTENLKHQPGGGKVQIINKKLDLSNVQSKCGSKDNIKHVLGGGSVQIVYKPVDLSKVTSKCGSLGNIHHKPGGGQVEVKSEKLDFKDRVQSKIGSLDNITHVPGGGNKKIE
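K18 P301L tau (15 uM + 0.24 uM Alexa 594-tagged), heparin 20 uM, NaOAc pH 7, 6 h 37 C; ThT 30 uM, 1 h RT, ex 450/em 510 nm.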
Tau fibril FP = qHTS for Inhibitors of Tau Fibril Formation, Fluorescence Polarization | Microtubule-associated protein tau (Homo sapiens), P10636 | Potency, µM (titrated, usually from 57.7 µM), inactives show top-dose activity, negative = inhibition, actives largely listed as inhibitors | K18 P301L tau heparin fibrillization, Alexa594 FP, 6 h | 280,000 tested, 0.39% active; note: nearly all actives have a fitted effect of over 55% in size
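Steps: dispense K18 P301L tau (15 uM plus 0.24 uM Alexa 594 tracer, final) in pH 7 sodium acetate; add compound; add heparin (20 uM final); incubate 6 hr, 37 C; add ThT (30 uM final); after 1 hr ambient, read FP.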
Tau fluor counter = Counterscreen qHTS for Inhibitors of Tau Fibril Formation, Fluorescence Polarization; 280,000 tested, 0.93% active; AID 1463, 2008; tau K18 P301L (four-repeat tau fragment) Alexa594 fluorescence, heparin fibrillization; Potency, µM (highest dose often 57.7 µM), without a hit: at the highest dose activity change, negative = decrease; note: nearly all actives have a fitted effect of over 55% in size
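Human K18 P301L tau (15 uM unlabeled plus 0.24 uM Alexa 594-labeled, final) in 100 mM sodium acetate pH 7 was mixed with compound and 20 uM heparin and incubated 6 hr at 37 C.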
ALDH1A1 block = qHTS Assay for Inhibitors of Aldehyde Dehydrogenase 1 (ALDH1A1) | Aldehyde dehydrogenase 1A1 (Homo sapiens), P00352 | Purified ALDH1A1, NADH fluorescence, propionaldehyde substrate | Potency, µM (doses to about 75.3 µM), without a hit: at the highest dose activity, negative = inhibition, usual class: inhibitors | 220,000 tested, 7.3% active; active = well fitted inhibition curve with a large enough effect, not every such curve was filed as active; inconclusive = small, poorly fitted or top-dose-only effect, or another doubt; inactive = no such curve, though single readings can be large or run the other way;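 note: plate controls were no enzyme wells and a reference inhibitor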
Target sequence (P00352 whole entry, looked up): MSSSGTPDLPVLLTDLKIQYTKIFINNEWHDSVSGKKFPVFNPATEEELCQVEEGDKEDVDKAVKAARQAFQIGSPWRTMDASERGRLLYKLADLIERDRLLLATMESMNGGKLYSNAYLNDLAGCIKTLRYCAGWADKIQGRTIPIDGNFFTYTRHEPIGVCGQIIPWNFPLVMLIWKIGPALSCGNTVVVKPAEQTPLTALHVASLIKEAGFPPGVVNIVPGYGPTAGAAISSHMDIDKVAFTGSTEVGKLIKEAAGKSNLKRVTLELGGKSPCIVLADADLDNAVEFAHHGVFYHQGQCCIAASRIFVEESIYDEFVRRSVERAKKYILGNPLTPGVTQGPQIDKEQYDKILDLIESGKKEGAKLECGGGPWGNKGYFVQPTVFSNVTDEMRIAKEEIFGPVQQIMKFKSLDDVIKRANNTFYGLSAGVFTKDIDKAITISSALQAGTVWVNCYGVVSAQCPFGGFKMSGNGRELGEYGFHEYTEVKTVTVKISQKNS
JMJD2E inh = qHTS Assay for Inhibitors of Human Jumonji Domain Containing 2E (JMJD2E) | 230,000 tested, 1.6% active | JMJD2E catalytic domain, FDH-coupled NADH fluorescence (FDH is formaldehyde dehydrogenase) | Lysine-specific demethylase 4E (Homo sapiens), B2RXH2 | Potency, µM (series often up to 57.1 µM), inactives show at the top dose activity change, negative = inhibition, usual class: inhibitors; active = well fitted inhibition curve with a large enough effect, not every such curve was filed as active; inconclusive = small, poorly fitted or top-dose-only effect, or another doubt; inactive = no such curve, though single readings can be large or run the other way;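 note: 0% = wells with enzyme and -100% = buffer wells without enzyme; nearly all actives have a fitted effect of over 50% in size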
Starred values were filed as active, the others as inactive; [ ] = another dose, or the depositor's remark. Only some compounds are listed: those with a hit (about 9.9% of all), similar ones and a draw of the others. Unless noted, calls come from the whole dose curve; as a rule, active = well fitted curve in the direction sought with a large enough effect; inconclusive = small, poorly fitted or top-dose-only effect, or another doubt; inactive = no such curve, though single readings can be large; an effect the other way counts as inactive or inconclusive. Unless noted, % is set by controls: 0 for no effect and ±100 for the full control effect; potency is the fitted concentration of half-maximal effect.

`c1ccc2c(c1)CCN(c1nc3cc4c(cc3s1)OCO4)C2` gave HPGD inh 32µM*, Tau fibril ThT inconclusive, Tau fibril FP 14%, Tau fluor counter -17%, ALDH1A1 block 25µM* and JMJD2E inh 18%.
O=C(Nc1nnc(N2CCCCCC2)s1)Nc1cc(F)ccc1F was read as Tau fibril ThT 1%, Tau fibril FP 3% and Tau fluor counter -1%.
Cc1cc(C)nc(-n2nc(C)cc2NC(=O)CN2CCC(C)CC2)n1 was read as HPGD inh 1%, Tau fibril ThT -10%, Tau fibril FP 10%, Tau fluor counter -4%, ALDH1A1 block 3.5µM* and JMJD2E inh 3%.
For CCn1c(CNC(=O)c2ccc(OC)cc2)nnc1SCC(=O)Nc1ccccc1 the results were Tau fibril ThT -5%, Tau fibril FP -9% and Tau fluor counter -9%.
O=C(NCc1ccco1)c1nn2c(C(F)(F)F)cc(-c3cccs3)nc2c1Br was read as HPGD inh -23%, Tau fibril ThT 14µM*, Tau fibril FP inconclusive, Tau fluor counter -29%, ALDH1A1 block 22µM* and JMJD2E inh -19%.
Screening COc1ccc(S(=O)(=O)NCCSCc2ccco2)cc1 returned HPGD inh -16%, Tau fibril ThT inconclusive, Tau fibril FP -6%, Tau fluor counter -8%, ALDH1A1 block 2.8µM* and JMJD2E inh -11%.
For CC(C)CC(=O)Nc1c(C(=O)N2CCN(c3ccccc3F)CC2)oc2ccccc12 the results were Tau fibril ThT inconclusive, Tau fibril FP inconclusive and Tau fluor counter -16%.
COc1ccc(CCNC(=S)NC(=O)c2ccccc2)cc1OC was read as HPGD inh 25µM*, Tau fibril ThT -13%, Tau fibril FP -2%, Tau fluor counter -15%, ALDH1A1 block inconclusive and JMJD2E inh -5%.
For Cc1sc2nc(COC(=O)c3ccc(N4CCCC4)c([N+](=O)[O-])c3)[nH]c(=O)c2c1C the results were HPGD inh -13%, Tau fibril ThT inconclusive, Tau fibril FP 2%, Tau fluor counter -12%, ALDH1A1 block 18µM* and JMJD2E inh -11%.
`Cc1ccc(-n2nc(C)c3c2OC(N)=C(C#N)C3c2ccoc2)cc1` (stereo unspecified) gave HPGD inh -28%, Tau fibril ThT 13µM*, Tau fibril FP inconclusive, Tau fluor counter inconclusive, ALDH1A1 block 0.89µM* and JMJD2E inh 10µM*.
For CCOC(=O)c1c(NC(=O)C2CCCO2)sc(C)c1C (stereo unspecified) the results were Tau fibril ThT -5%, Tau fibril FP 4%, Tau fluor counter -12%, ALDH1A1 block 14µM* and JMJD2E inh inconclusive.
COC(=O)NC(/C(C(=O)OC)=C(\C)NCc1ccccc1)c1ccc(F)cc1 (stereo unspecified) was read as Tau fibril ThT inconclusive, Tau fibril FP -1%[11.6 µM], Tau fluor counter -22%[11.6 µM] and ALDH1A1 block -16%[13.5 µM].
For O=C(CCc1nc(-c2ccccc2)no1)NCCc1ccccc1 the results were HPGD inh -24%, Tau fibril ThT -18%, Tau fibril FP 0%, Tau fluor counter -13%, ALDH1A1 block 6% and JMJD2E inh 2%.
Screening COc1nc(N/N=C/c2ccc(-c3ccccc3[N+](=O)[O-])o2)nc(N2CCOCC2)n1 returned HPGD inh -14%, Tau fibril ThT 10%, Tau fibril FP 4%, Tau fluor counter 10%, ALDH1A1 block 8.9µM* and JMJD2E inh 6%.
`CC(O)C(O)C(O)C(O)C1NCCS1` (stereo unspecified) gave HPGD inh -7%, Tau fibril ThT inconclusive, Tau fibril FP inconclusive, Tau fluor counter -5%, ALDH1A1 block -7% and JMJD2E inh -4%.
`O=c1c2cc(-c3ccccc3)sc2ncn1-n1cccc1` gave HPGD inh -5%, Tau fibril ThT -3%, Tau fibril FP 0%, Tau fluor counter -3%, ALDH1A1 block 9% and JMJD2E inh -4%.
`O=C(Cc1ccccc1)N1CCN(c2ncccn2)CC1` gave Tau fibril ThT -6%, Tau fibril FP 2%, Tau fluor counter -5%, ALDH1A1 block -2% and JMJD2E inh -7%.
Cc1cccc(CNc2cc(-c3ccccc3C)ncn2)c1 was read as HPGD inh 16µM*, Tau fibril ThT -12%, Tau fibril FP 4%, Tau fluor counter -9%, ALDH1A1 block inconclusive and JMJD2E inh -12%.
CCOC(=O)C1=C(N)OC(CCl)=C(C#N)C1c1ccsc1 (stereo unspecified) was read as HPGD inh -6%, Tau fibril ThT inconclusive, Tau fibril FP -6%, Tau fluor counter -1%, ALDH1A1 block 7.9µM* and JMJD2E inh -1%.
`CS(=O)(=O)N(Cc1ccc(C(=O)NN=C2CCCCCC2)cc1)c1ccccc1` gave HPGD inh -10%, Tau fibril ThT 0%, Tau fibril FP 11%, Tau fluor counter -8%, ALDH1A1 block 16µM* and JMJD2E inh 2%.
`Fc1cccc(Cl)c1/C=N/n1c(-c2cccnc2)n[nH]c1=S` gave Tau fibril ThT -5%, Tau fibril FP -1%, Tau fluor counter -1%, ALDH1A1 block inconclusive and JMJD2E inh -2%.
Screening O=c1oc2cc(OCc3ccc(F)cc3F)ccc2cc1-c1ccc2ccccc2n1 returned HPGD inh inconclusive, Tau fibril ThT 1%, Tau fibril FP -4%, Tau fluor counter -9%, ALDH1A1 block -1% and JMJD2E inh -1%.
Screening COc1ccc(CCNC(=O)C(=O)NCc2ccc(Cl)cc2)cc1OC returned Tau fibril ThT 6%, Tau fibril FP -4%, Tau fluor counter 0%, ALDH1A1 block 0.63µM* and JMJD2E inh -5%.
Screening C#CC1CCCCC1NC(=O)Nc1cnccc1C(F)(F)F (stereo unspecified) returned Tau fibril ThT -3%, Tau fibril FP 5%, Tau fluor counter -1%, ALDH1A1 block 12% and JMJD2E inh 0%.
